From the supplement of paper PMC11417369
The full ranking holds about 25,000 sequences; the median of “ln(normalized median fluorescence intensity)” is about 7.1, and the highest 2% start at about 10. Only a selection was taken, and the highest values are over-represented in it overall.

These sequences were tested on PfSIP2 AP2 domain 1 (GST-tagged) (assay: gcPBM binding intensity (ln(normalized median fluorescence intensity)); higher = stronger DNA binding).
Method in brief: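 GST-tagged P. falciparum DNA-binding domains produced in E. coli were incubated for 1 h on an Agilent 4 × 180k array of primer-extended double-stranded 36-bp intergenic genomic probes with negative controls. Binding intensity is the highest Masliner-normalised natural-log median intensity across replicate spots of either probe orientation, with bound protein detected by Alexa488 anti-GST antibody at 488 nm.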

Row | Sequence | gcPBM binding intensity (ln)
1 | GTTCATTCATTTTAATGTACAAATTTAACTTTTTCT [XGTACX_site680] | 6.91
2 | TACGTTGTATATTTTTGTACATATTGAATTACAAAA [XGTACX_site5906] | 6.95
3 | CTAAAAATCTTTTGTTGTACTTTTAGATAATCAGGA [XGTACX_site3968] | 7.06
4 | TGTTAAAAAATGGATGCACACATTAAATAAAAAGTA [CACACA_site1660] | 8.9
5 | GATGTATAAAATAATACATGCATGTCCTACATATAT [TGCATGCA_site155] | 6.89
6 | AGGAGGATATTACACAGTACCCAGGAAATCTACGGA [XGTACX_site4878] | 6.82
7 | AATAATGAAAAATCAAATAACCTAAATTACAACTGT [XGTACX_negctrl_site65] | 6.91
8 | AATACAATTTTTAACACACACACAATAATACAGATA [CACACA_site4823] | 7.17
9 | TATGGTATATACAACACACACACATATGTATATATA [CACACA_site927] | 7.14
10 | AATCAAAATTAATTAACACACAATTTTAATATTCTT [CACACA_site2063] | 6.79
11 | TTGTTAAATATTTATAAAATGAATTTAAAATGTACT [CACACA_negctrl_site665] | 7.05
12 | TATATATTTCGGTGTGCACACTTTTTATTTTTATCC [CACACA_site1726] | 8.4
13 | TGTGTATAAGTCACTTGTACTAGTAGTAAAAAAAAA [XGTACX_site4341] | 6.85
14 | ATATAAAATACATGGGTGCAATATATTAAACAAATA [GTGCAC_site9421] | 10.8
15 | TAATCATTTTAGCTTACACACAAAATTTTGTTATAA [CACACA_site2939] | 6.93
16 | ATTCTTTTTTTTTGGAAATGTATTTTTATGTTTTGT [TGCATGCA_negctrl_site426] | 6.73
17 | TAGATTATTATACTAGTGCAAATTATTTAAGAAAAA | 8.09
18 | TATAATAATATTTATTGTACAATTAGTTTAATTCAT [XGTACX_site272] | 7.08
19 | AAAAATAAGATATATACACACATATAAATATAAATA [CACACA_site7396] | 6.82
20 | AAGGCAAGCACTTAAACATGCATATAATAATATCAT [TGCATGCA_site698] | 7.36
21 | AAGTATTATTTTTATGCATGTGAAGTGCAAAATAAA [TGCATGCA_site198] | 9.56
22 | CTACCTTTAATATATACACACACATAAAAAAAATAT [CACACA_site8548] | 7.44
23 | ATGGTGCAACATTATGCACACCGTTAAATAACTAAT [CACACA_site9280] | 11.8
24 | TAAAATAATTTATGCATACACACATATATATATATA [CACACA_site4021] | 9.23
25 | TTTAATTGATAATGAAGACAATTATATGCATCCAAA [TGCATGCA_negctrl_site138] | 6.79
26 | TATATACATATATGCACACAAAAAAATATATATTTT [CACACA_site1729] | 7.3

Row | Sequence | gcPBM binding intensity (ln)
27 | TACATGTATAATATAATACACACTATATAATATACA [CACACA_site2239] | 6.92
28 | TATATTATCAAAATGGTGCAATAATTTCTATATTAT [GTGCAC_site9772] | 9.9
29 | GTGTGAAACATAAACACACACAAAAAGAAAAAATAG [CACACA_site1227] | 6.91
30 | TCTTAAAATATATAGGTGCAAAAAAAAAAAAAAAAA | 10.6
31 | TAATATATATGTATGGCACACACGGATAAATATATA [CACACA_site930] | 7.04
32 | TTAAAAATAAATTCATGTACATAATATATATATATA [XGTACX_site7908] | 9.25
33 | CACGCGCACCAACACACACACACACCCATATATATA [CACACA_site2204] | 10.6
34 | ACATATTTTATTTTTTGTACACATATATTATTTTTT [XGTACX_site6528] | 7.28
35 | ATTATAAAAATATCGTGTACATATTTTTTAAAATAA [XGTACX_site5072] | 7.12
36 | TTAAAAAAATATAATACACACCAAAAATATGCACAT [CACACA_site5209] | 9.27
37 | AAATATAATAATATATGTACATATATATATATATAT [XGTACX_site6980] | 9.73
38 | ATGTAAGTTGTGCATTCACACACATATATATATATA [CACACA_site9086] | 9.26
39 | GAAATTATGTAAAAAAGTACTAACATACATATATAT [XGTACX_site1794] | 7.18
40 | TTTAAATACAGACATACACACATACACAGACATATA [CACACA_site4460] | 6.97
41 | TCAAATATTCATAAATGTACATTTATTTTTCTCCTT [XGTACX_site5827] | 6.74
42 | TTTATTAATAAAAAGGTGCAATCAGGAAAAATTATC [GTGCAC_site9626] | 10.8
43 | TTAATATTGTATTTCACACATAATTTAATATACTCA [CACACA_site5678] | 6.87
44 | TATTTTTATTATATGGTGCATATATACATACATATA | 10.4
45 | TATATATAATTCATACATTTTAAATATATTTATTTA [CACACA_negctrl_site840] | 7.01
46 | TATACCTTAATATACACACATACATATATATATATA [CACACA_site1339] | 9.12
47 | TATGAACACCAACACACACACAAAAAAAAAAAAAAA [CACACA_site2013] | 7.3
48 | TTTTAAAATTATTAGGTGCATATTTATTCTATATTT | 10
49 | TTCTGTATACGGTGTGCACACAATTAAAAAAAAAAA [CACACA_site1416] | 9.47
50 | TTATACAGGACAATAGTGCACATAAATATATGTATA | 10.6
51 | GAAAAAAAAAAAAATACACACAAATTGGTATATAAC [CACACA_site6315] | 6.75
52 | TATATTAACAAAATGGTGCAATAATTTCTATATTGT [GTGCAC_site9430] | 9.87

Row | Sequence | gcPBM binding intensity (ln)
53 | AATATTAAACAAAATAAATATATAAAAAATAAATAA [GTGCAC_negctrl_site93] | 6.79
54 | TACTTATTTGATTGGGTGCATATATATAGTATGTAT [GTGCAC_site9845] | 10.6
55 | ATATTTTTATTTAAATCACATCATTTTGTTTATTTG [CACACA_negctrl_site1056] | 6.95
56 | ATTTTTTTCTTAGGAGTGCACTTATATTTATTTTAT | 11.2
57 | TTTTTTTTTTTTTTTTTTGGTGAGAGAAGAAAATTC [CACACA_negctrl_site950] | 7.02
58 | TATGCAAGGAACCACACACACACACGGAAATGTATA [CACACA_site6490] | 6.94
59 | ATTATTTTGTTTATTACATGCAGGTGTATATTACAG [TGCATGCA_site723] | 7.2
60 | ATAAATATTGGGTGCACACACATAATATATATATAT [CACACA_site2272] | 12.2
61 | GAAAGGAAAAGTTGAACACACAAAGTAAACTATAAG [CACACA_site3535] | 6.7
62 | TCATAATGAAAACAAGCACACATACATAAAATAAAA [CACACA_site9069] | 7.01
63 | TAAAAAATTATTAAACGTACGAGACTTTTTATCAGT [XGTACX_site2219] | 7.05
64 | ATGTTATATATGTATTGTACGTATTTTGTATATTAT [XGTACX_site6607] | 7.4
65 | ATAATAAATACACTAGTGCAAAATAATATATGTACT [GTGCAC_site9707] | 8.13
66 | GTGTAATATGAAATGTGTACACACGCACACACAAAA [XGTACX_site6180] | 7.6
67 | GAACAAATTACAAGTTGTACTTTATGTAAATTATTA [XGTACX_site5304] | 6.76
68 | TTTTTTATAAATCAAATGAAAAATAAACTATTCAGA [CACACA_negctrl_site1568] | 6.59
69 | TATATATATTTTTGTGTGCACTATAATATGAAAATA | 10.8
70 | AAAAATAAAATGATGGTGCACATAAAGTATGGTTAC | 11.3
71 | ATTGTGCACTTATATGCACACATTTTAGTTTTTTTT [CACACA_site2028] | 10.6
72 | AGAATATCAAAATAAAGTACATTTATTATATATATG [XGTACX_site7100] | 7.15
73 | CATTTTATTCTATATGCATGTTAAAAAATGTGTTGA [TGCATGCA_site128] | 7.12
74 | AATCATATTAGTATGGTGCAACATATATAAATATAT | 10.8
75 | ACAATAAAGAACAGTATGCACTTTTATGCATGCGTA | 8.94
76 | GGACAAGAATAGTGCACATGCAATGTTATTTTTTAT [TGCATGCA_site450] | 10.9
77 | CGAAATCATATGTACACACACATATATATATATATA [CACACA_site2151] | 9.32
78 | CATTTTATTTTCTTTGTGCACAAAAATATTTTTTCT | 8.78
